In PubChem BioAssay:
The source made the active and inactive calls.

Columns and labels:
Albumin (Bos taurus) = Albumin (Bos taurus) (UniProt P02769); test: bovine serum albumin binders on microarray, profiling panel, artefact control for SMM control protein annotation, biochemical, small-molecule microarray, Alexa647 label, 635/667 nm fluorescence (AID 1118); details: BSA-A647 binding, fluorescence 635 nm, higher = more signal;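 note: score merges 667 nm emission intensity and signal-to-noise per printed compound spot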
[1] = small-molecule microarray binders of probe aXIP, primary screen, biochemical, NeuroSMM set, 635/667 nm fluorescence (AID 1119); details: higher = more signal, called active from +8 up or from −8 down;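 note: probe is the protein aXip251-270 applied at 1 µg/mL to compound-printed slides; binding of probe to printed compounds measured as 667 nm fluorescence plus signal to noise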
[2] = small-molecule binders of probe aNOTCH3, primary screen, biochemical, small-molecule microarray, 635/667 nm fluorescence (AID 1120); details: higher = more signal;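 note: probe is a biotin-tagged antibody raised against NOTCH3 rather than NOTCH3 protein; score merges spot fluorescence near 667 nm with spot signal to noise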
[3] = small-molecule binders of probe aNOTCH2, primary screen, biochemical, small-molecule microarray, 635/667 nm fluorescence (AID 1121); details: higher = more signal;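 note: score merges feature fluorescence read at 667 nm with its signal to noise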
[4] = molecular target: Carbonic anhydrase 2 (Homo sapiens) (UniProt P00918); test: CAII small-molecule binders, profiling panel, biochemical, small-molecule microarray, Alexa647-labelled CAII (AID 1122); details: CAII-A647 binding fluorescence, higher = more signal
[5] = COS7 lysate on small-molecule microarray, probe aHis, 635 nm (AID 1123); details: COS7 cell lysate, fluorescence, higher = more signal;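 note: z-score combines 667nm fluorescence intensity with signal-to-noise per printed compound spot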
[6] = compound binding in COS7 lysate, probe aLAP1, primary screen, cell lysate, small-molecule microarray (AID 1124); details: probe aLAP1, fluorescence, higher = more signal;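 note: lysate comes from COS7 cells expressing LAP1 and is applied at 0.3 µg/mL; score merges spot fluorescence near 667 nm with signal-to-noise over triplicate slides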
Sam68 (KHDRBS1) = test: Sam68 small-molecule binders, primary screen, biochemical, small-molecule microarray, 635 nm fluorescence (AID 1125); details: small-molecule microarray binding, higher = more signal;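 note: score merges 667 nm channel intensity with signal to noise over triplicate slides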
[7] = system: Chordin-like protein 2 (CHRDL2); test: CHRDL2 small-molecule binders, primary screen, biochemical, small-molecule microarray, 635 nm fluorescence (AID 1126); details: small-molecule microarray binding, fluorescence 635 nm; higher = more signal;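 note: printed compound slides probed with Chrdl2 protein at 4 µg/mL for 1 h at 4 C; score merges 667 nm emission intensity with signal to noise over three replicate slides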
[8] = molecular target: Concanavalin-A (Canavalia ensiformis) (UniProt P02866); test: ConA small-molecule binders, primary screen, artefact control for SMM control protein annotation, biochemical, small-molecule microarray, Alexa647 label, 635 nm (AID 1127); details: ConA-A647 binding fluorescence, higher = more signal;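 note: z combines 667 nm emission intensity with signal-to-noise across three replicate slides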
Chain of Concanavalin-A (Canavalia ensiformis) (P02866 whole entry, looked up): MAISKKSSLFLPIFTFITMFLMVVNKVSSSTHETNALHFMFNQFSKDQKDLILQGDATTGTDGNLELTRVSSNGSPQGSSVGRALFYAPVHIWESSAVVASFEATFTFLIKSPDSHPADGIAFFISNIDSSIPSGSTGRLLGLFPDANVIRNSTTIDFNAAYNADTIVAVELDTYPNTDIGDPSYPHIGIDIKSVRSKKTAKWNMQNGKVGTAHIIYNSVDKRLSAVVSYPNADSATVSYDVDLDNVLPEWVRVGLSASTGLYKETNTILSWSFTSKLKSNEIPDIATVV

Chain of Albumin (Bos taurus) (P02769 whole entry, looked up): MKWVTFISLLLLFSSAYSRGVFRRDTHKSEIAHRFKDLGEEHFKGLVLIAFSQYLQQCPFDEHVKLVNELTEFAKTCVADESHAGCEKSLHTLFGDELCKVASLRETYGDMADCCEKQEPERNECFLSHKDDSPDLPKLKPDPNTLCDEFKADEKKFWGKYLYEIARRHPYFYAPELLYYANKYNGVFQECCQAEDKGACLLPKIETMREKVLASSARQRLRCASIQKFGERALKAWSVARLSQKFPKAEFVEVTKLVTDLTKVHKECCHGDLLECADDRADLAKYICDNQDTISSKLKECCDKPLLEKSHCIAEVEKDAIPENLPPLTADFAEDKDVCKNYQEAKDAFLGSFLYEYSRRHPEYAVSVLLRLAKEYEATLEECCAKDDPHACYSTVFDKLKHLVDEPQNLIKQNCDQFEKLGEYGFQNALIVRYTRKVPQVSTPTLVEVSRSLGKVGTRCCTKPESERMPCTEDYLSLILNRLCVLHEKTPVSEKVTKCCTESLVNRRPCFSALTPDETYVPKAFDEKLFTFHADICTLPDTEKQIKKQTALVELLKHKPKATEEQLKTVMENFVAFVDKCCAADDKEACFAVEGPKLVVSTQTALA

SMILES | composite z-score (Albumin (Bos taurus)) | composite Z-score [1] | composite z-score [2] | composite z-score [3] | composite z-score [4] | composite z-score [5] | composite z-score [6] | composite z-score (Sam68 (KHDRBS1)) | composite z-score [7] | composite z-score [8]
Cc1ccc(S[C@]2(C(=O)NCc3ccccc3)CC(=O)N(C3CCCCC3)[C@@H]2c2ccc(CO)cc2I)cc1 | 0.0863 | -0.0202 (inactive) | 0.0301 | -0.133 | 0.459 | 2.13 | 0.658 | 1.23 | 0.338 | 1.14
C=CCN1C(=O)[C@]2(CCS(=O)(=O)c3ccccc3)N=C(c3ccc(OCCCO)cc3)O[C@@H]2c2ccccc21 | 0.8 | -0.0072 (inactive) | 0.177 | -0.112 | 0.594 | 3.23 | 1.31 | 1.31 | 1 | 1.17
CO[C@H]1O[C@H](CO)[C@@H](OC(=O)Nc2ccc3c(c2)OCO3)[C@H](OC(=O)Nc2ccc3c(c2)OCO3)[C@@H]1OC(=O)Nc1ccc2c(c1)OCO2 | 0.792 | 0.871 (inactive) | 0.0789 | -0.0349 | 0.572 | 2.51 | 0.943 | 1.31 | 0.12 | 0.954
CCCC1(C(=O)OC)C=C2C(=C(C)C(=O)C2C)CN1 (stereo not given) | -0.15 | 0.931 (inactive) | 0.0416 | -0.0936 | 0.664 | 1.24 | -0.293 | -0.406 | -0.027 | -2.2
NC(=O)NCC#Cc1ccc2c(c1)[C@]1(C(=O)N2)[C@H](c2ccccc2OCCO)N2[C@H](c3ccccc3)[C@H](c3ccccc3)OC(=O)[C@H]2[C@@H]1C(=O)O | 0.276 | 0.155 (inactive) | -0.245 | -0.0772 | 0.496 | 0.259 | 0.931 | 0.293 | -0.128 | 0.96
COC(=O)[C@@]1(Cc2ccc(F)cc2)[C@H]2c3cc(C(=O)N4CCCC4)n(CCc4c[nH]c5ccccc45)c3C[C@H]2CN1C(=O)c1ccccc1 | 1.11 | -0.263 (inactive) | 0.558 | 0.184 | 0.795 | 3.17 | 1.76 | 1.3 | 0.291 | 0.984
COc1cc2c(cc1O)C(C1CC1)N(Cc1cccc(OC(F)(F)F)c1)CC2 (stereo not given) | 0.353 | 0.926 (inactive) | -0.0824 | -0.0846 | 0.814 | 1.06 | 0.762 | -0.316 | 0.13 | -0.744
C=C[C@@H](CO)N(Cc1ccc(OC)cc1)S(=O)(=O)c1ccc(Br)cc1 | 0.131 | -0.0461 (inactive) | -0.147 | -0.0078 | 0.352 | 0.31 | -0.345 | 0.388 | 0.231 | 0.241
CCCCCC1=C2CNC(C)(C(=O)OC)C=C2C(C)C1=O (stereo not given) | 0.673 | 0.239 (inactive) | -0.0716 | 0.0414 | 0.839 | 1.18 | 0.947 | -0.868 | -0.409 | -1.51
C#CCN([C@@H](Cc1ccccc1)C(=O)OC)[C@@H](/C=C/C1CC1)[C@H](O)Cc1ccccc1 | 0.801 | -0.275 (inactive) | -0.0984 | -0.208 | -0.321 | -0.0769 | 0.868 | -0.326 | 1.16 | -1.5
CCCC=C(CCC)[C@@H](NP(=O)(c1ccccc1)c1ccccc1)c1ccc(-c2ccccc2)cc1 | 0.91 | 0.439 (inactive) | 0.36 | 0.0117 | 0.561 | 2.52 | 0.272 | 1.34 | -0.465 | 1.09
CCCC[C@@H](O)C1=C(COc2ccccc2)C[C@H]2C(=O)N(Cc3ccccc3)C(=O)[C@H]2[C@H]1CO | 0.0031 | -0.861 (inactive) | -0.287 | -0.0795 | 0.099 | 0.523 | -0.523 | 0.426 | 0.228 | 0.395
CCOC(=O)C[C@H]1[C@H](OC(=O)c2ccc(-c3ccccc3)cc2)[C@@H](NC(=O)CC(C)C)c2cc(OCCCO)ccc2N1C(=O)c1ccc2ccccc2n1 | 0.363 | -0.122 (inactive) | 0.041 | -0.161 | 0.0808 | 1.19 | -0.259 | 0.787 | 0.0987 | 1.07
